Experimental data published in PubChem BioAssay (Tox21).
Results filed as inconclusive are left out. Active and inactive are the calls of the source. Unless noted, the call rests on the fitted dose curve; in most records, active means well fitted curve in the direction sought with a large enough effect in the repeat runs; inconclusive means weak or mixed curves; inactive means no such curve, though single readings can be large; an effect the other way counts as inactive or inconclusive.

Key:
[1] = A CellTox Green Cytotoxicity Assay to monitor cytotoxicity in HepG2 cells - 8 hour (AID 1224890); further: nearly all actives have a fitted effect of over 45% in size
How it was run: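 Fluorescent DNA-binding dye, 600 HepG2 cells/well, 5 h preincubation then compound in DMSO; same plates read at 0–40 h, 37 C.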

[2] = qHTS assay to identify small molecule antagonists of the androgen receptor (AR) signaling pathway using the MDA cell line in the presence of 0.5 nM R1881 - cell viability counter screen (AID 1259242); further: nearly all actives have a fitted effect of over 45% in size
How it was run: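 Human breast carcinoma MDA-kb2 cells, cultured without CO2, receive compounds alongside 0.5 nM (final) R1881 agonist. After 16 hr at 37C, viability is taken as live-cell protease signal.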

[3] = molecular target: Estrogen receptor (Homo sapiens) (UniProt P03372); assay: qHTS assay to identify small molecule antagonists of the estrogen receptor alpha (ER-alpha) signaling pathway using the BG1 cell line in the presence of 0.1 nM 17-beta-estradiol (AID 1259244); further: nearly all actives have a fitted effect of over 50% in size
How it was run: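 Seeding of stripped-serum-adapted VM7Luc4E2 cells, 24 h attachment, compound transfer, then 0.1 nM final 17beta-estradiol; after 22 h incubation, ONE-Glo reagent and luminescence reading.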

[4] = qHTS assay to identify small molecule phospholipidosis (PLD) inducers (AID 1259344; active means well fitted curve in the direction sought with a large enough effect; an effect the other way counts as inactive or inconclusive)
How it was run: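 After 4 h attachment on collagen I, HepG2 cells were dosed with compound alongside LipidTOX Red, kept 24 h at 37 C, fixed, and imaged for lamellar phospholipid pits.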

[5] = qHTS assay to identify small molecule HDAC inhibitors (AID 1259364);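 further: wild-type HCT-116 cells with endogenous class I/II HDAC activity; top concentration of the series differs between compounds; nearly all actives have a fitted effect of over 45% in size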
How it was run: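 After a 2 hr compound incubation (37C, 5% CO2), HCT-116 cells seeded at 1,500/well the day before received HDAC-Glo reagent; signal read as luminescence after 30 min at room temperature.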

[6] = qHTS assay to identify small molecule HDAC inhibitors - cell viability counter screen (AID 1259365); further: series mostly up to about 92 µM; nearly all actives have a fitted effect of over 50% in size
How it was run: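 Wild-type HCT-116 cells, 1,500/well, cultured overnight, then compound-treated 2 h at 37 C. Viability measured as ATP luminescence with CellTiter-Glo after 30 min at room temperature.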

[7] = qHTS assay to identify small molecule agonists of the sonic hedgehog signaling (Shh) pathway - cell viability counter screen (AID 1259366); further: nearly all actives have a fitted effect of over 50% in size
How it was run: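 NIH/3T3-derived Gli1-Luc reporter cells, 2,000 per well, received compound after 4 h and were treated about 23 h at 37C. Viability measured in the same wells by CellTiter-Fluor fluorescence after 1 h.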

[8] = qHTS assay to identify small molecule antagonists of the sonic hedgehog signaling (Shh) pathway - cell viability counter screen (AID 1259367); further: nearly all actives have a fitted effect of over 55% in size
How it was run: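 Conditioned medium drove Shh signaling in 3T3 Gli1-Luc cells exposed to compounds at 37C and 5% CO2. Viability was determined from CellTiter-Fluor fluorescence, with reagent incubated 1 hr after 23 hr of treatment.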

[9] = qHTS assay to identify small molecule agonists of the sonic hedgehog signaling (Shh) pathway (AID 1259368; calls by dose curve;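 further: NIH/3T3-derived 3T3Gli1-Luc cells carrying a stable Gli1-driven firefly luciferase reporter; series mostly up to about 92 µM; nearly all actives have a fitted effect of over 15% in size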)
How it was run: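 Stable NIH/3T3 Gli1-Luc reporter clone; 24 hr cpd exposure after a 4 hr settling period; luminescence endpoint.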

[10] = molecular target: Estrogen receptor beta (Homo sapiens) (UniProt Q92731); assay: qHTS assay to identify small molecule agonists of the estrogen receptor beta (ER-beta) signaling pathway (AID 1259377; active means well fitted activation curve with a large enough effect in the signal ratio in the repeat runs, not every such curve was filed as active; the % refers to the signal ratio)
How it was run: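 ER-beta-UAS-bla HEK293T cells in medium with 2% charcoal-stripped FBS were exposed to compounds for 16 h at 37C. Beta-lactamase reporter activity was read as fluorescence after 2 h with LiveBLAzer B/G FRET substrate at room temperature.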

[11] = molecular target: Estrogen receptor beta (Homo sapiens) (UniProt Q92731); assay: qHTS assay to identify small molecule antagonists of the estrogen receptor beta (ER-beta) signaling pathway (AID 1259378; active means well fitted inhibition curve with a large enough effect in the signal ratio in the repeat runs, not every such curve was filed as active; the % refers to the signal ratio)
How it was run: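 ER-beta-UAS-bla HEK293T (GripTite) cells in 2% charcoal-stripped FBS medium were preincubated 6 hr at 37C, dosed with compound, then stimulated with 1 nM E2 (final) for 16 hr; beta-lactamase reporter read by B/G FRET fluorescence after 2 hr substrate loading.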

[12] = qHTS assay to identify small molecule agonists of the androgen receptor (AR) signaling pathway in the presence of an antagonist - cell viability counter screen (AID 1259379);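 further: MDA-kb2 human breast cancer cells carrying an MMTV luciferase reporter; series mostly up to about 92 µM; nearly all actives have a fitted effect of over 25% in size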
How it was run: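 Counter screen for cell viability run in parallel with the AR agonist-mode luciferase assay. MDA-kb2 cells were co-treated with nilutamide (3.0uM final) and compounds, then incubated 16 hr at 37C, and CellTiter-Fluor fluorescence was measured.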

[13] = qHTS assay to identify small molecule antagonists of the estrogen receptor beta (ER-beta) signaling pathway - cell viability counter screen (AID 1259382); further: series mostly up to about 92 µM; nearly all actives have a fitted effect of over 55% in size
How it was run: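 HEK293T ER-beta-UAS-bla, 2% charcoal-stripped FBS; compounds + 1nM E2 16 hr 37C; CellTiter-Glo luminescence, 30 min RT.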

[14] = molecular target: Estrogen receptor (Homo sapiens) (UniProt P03372); assay: qHTS assay to identify small molecule agonists of the estrogen receptor alpha (ER-alpha) signaling pathway in the presence of an antagonist (AID 1259383; calls by dose curve; further: top concentration of the series differs between compounds; nearly all actives have a fitted effect of over 15% in size)
How it was run: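 ER-alpha agonism measured under antagonist challenge: 10.0nM ICI-182,780 (final) plus compound, 15 concentrations, 22hr, VM7Luc4E2 ERE-luciferase cells. Read by luminescence.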

[15] = qHTS assay to identify small molecule agonists or antagonists of the thyroid stimulating hormone receptor (TSHR) signaling pathway - wild type cell line counter screen (AID 1259384; calls by dose curve)
How it was run: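 Wild-type HEK293 cells were plated 18 h at 37 C/5% CO2, pin-dosed with compound plus Ro20-1724 medium, held 30 min at room temperature, then given cAMP-d2 and anti-cAMP-cryptate; fluorescence was read after 1 h. Fifteen concentrations, triplicate.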

[16] = qHTS assay to identify small molecule antagonists of the estrogen receptor alpha (ER-alpha) signaling pathway using the BG1 cell line in the presence of 0.1 nM 17-beta-estradiol - cell viability counter screen (AID 1259241); further: nearly all actives have a fitted effect of over 40% in size
How it was run: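 VM7Luc4E2 cells (endogenous full-length ER-alpha, 4xERE-luciferase), cultured 5 days in charcoal-stripped serum, exposed to compounds with 0.1 nM 17beta-estradiol (final) for 22 hr at 37C. Viability read in same wells as live-cell protease fluorescence after 30 min.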

[17] = qHTS assay to identify small molecule antagonists of the sonic hedgehog signaling (Shh) pathway (AID 1259369; calls by dose curve; further: nearly all actives have a fitted effect of over 45% in size)
How it was run: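 Gli1 transcriptional reporter (firefly Luc) in NIH/3T3 background, conditioned-medium activated. 24hr exposure, luminescence endpoint.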

[18] = qHTS assay to identify small molecule agonists of the estrogen receptor beta (ER-beta) signaling pathway - cell viability counter screen (AID 1259380); further: nearly all actives have a fitted effect of over 30% in size
How it was run: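 In this qHTS counter screen, HEK293T cells carrying an ER-beta/UAS beta-lactamase reporter, grown in 2% charcoal-stripped FBS, received compound for 16 hr; ATP-based CellTiter-Glo luminescence was then read after 30 min at room temperature.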

Measured: Potency

Sequence of Estrogen receptor (Homo sapiens) (P03372 whole entry, looked up): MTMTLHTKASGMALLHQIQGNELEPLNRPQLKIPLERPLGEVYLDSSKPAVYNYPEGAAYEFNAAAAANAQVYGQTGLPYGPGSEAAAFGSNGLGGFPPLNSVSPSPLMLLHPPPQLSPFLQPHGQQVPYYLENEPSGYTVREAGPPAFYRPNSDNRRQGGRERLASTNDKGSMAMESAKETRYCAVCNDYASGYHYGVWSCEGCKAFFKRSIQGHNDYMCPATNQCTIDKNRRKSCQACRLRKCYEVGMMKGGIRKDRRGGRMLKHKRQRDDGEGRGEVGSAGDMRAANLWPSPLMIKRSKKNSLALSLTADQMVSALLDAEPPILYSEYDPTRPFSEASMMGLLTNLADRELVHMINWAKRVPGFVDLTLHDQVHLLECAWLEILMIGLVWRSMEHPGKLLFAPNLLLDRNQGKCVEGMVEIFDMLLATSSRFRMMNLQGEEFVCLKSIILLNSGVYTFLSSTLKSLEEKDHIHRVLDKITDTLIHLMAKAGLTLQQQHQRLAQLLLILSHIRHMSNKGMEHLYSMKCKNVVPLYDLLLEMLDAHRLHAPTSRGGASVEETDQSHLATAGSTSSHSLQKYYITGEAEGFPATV
Sequence of Estrogen receptor beta (Homo sapiens) (Q92731 whole entry, looked up): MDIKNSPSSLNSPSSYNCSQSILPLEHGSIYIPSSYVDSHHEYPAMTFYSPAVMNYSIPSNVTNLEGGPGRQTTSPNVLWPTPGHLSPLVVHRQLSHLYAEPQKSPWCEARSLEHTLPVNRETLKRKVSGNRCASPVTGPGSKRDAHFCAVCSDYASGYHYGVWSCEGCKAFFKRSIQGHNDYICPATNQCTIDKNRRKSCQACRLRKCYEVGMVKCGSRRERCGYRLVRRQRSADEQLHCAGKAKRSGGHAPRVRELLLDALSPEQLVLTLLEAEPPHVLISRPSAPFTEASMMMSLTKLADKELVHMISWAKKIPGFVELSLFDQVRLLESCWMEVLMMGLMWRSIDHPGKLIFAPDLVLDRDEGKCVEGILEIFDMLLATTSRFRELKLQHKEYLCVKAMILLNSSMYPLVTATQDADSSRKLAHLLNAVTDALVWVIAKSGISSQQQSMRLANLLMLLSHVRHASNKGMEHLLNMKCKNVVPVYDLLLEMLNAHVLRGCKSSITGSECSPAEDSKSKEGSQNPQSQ

COc1cc(N)c(Cl)cc1C(=O)NC1CCN(Cc2ccccc2)CC1
not listed: [16] | [17] | [18]
inactive: all other assays above

CCCCCCCOC(=O)CCC
not listed: [2] | [4] | [8] | [10]
inactive: all other assays above

Cc1cccc(C)c1NC(=O)CN1CCCCCC1
not listed: [16]
inactive: all other assays above

CCCCOc1cc(C(=O)NCCN(CC)CC)c2ccccc2n1
inactive: [1] | [16] | [5] | [6] | [9] | [10] | [13] | [15]

CCN(CC)CCOc1ccc(Cc2ccccc2)cc1
not listed: [8] | [10] | [11] | [16] | [17] | [18]
inactive: all other assays above

CCC1(C)NC(=O)NC1=O (stereo not drawn)
not listed: [2] | [3] | [4] | [9] | [14] | [18]
inactive: all other assays above

CCCCC(CC)COC(=O)COc1cc(Cl)c(Cl)cc1Cl (stereo not drawn)
not listed: [2] | [4] | [8] | [13] | [18]
inactive: all other assays above

COC(=O)c1ccc(OC)cc1
not listed: [2] | [3] | [4] | [8] | [13] | [14]
inactive: all other assays above

C=CCc1cc(OC)c(O)c(C(=O)NCCO)c1
not listed: [10] | [11] | [16]
inactive: all other assays above
